# Screening data as filed in PubChem BioAssay.
# KKLEB tox = counter-screen for CF NF-kB inhibitors: cytotoxicity. KKLEB CF airway cells viability, ATPlite luminescence, overnight; hits give low values; cells stimulated with P. aeruginosa culture filtrate. activity change (cytotoxicity), % at 5 µM. 360,000 tested, 0.36% active;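 active = corrected activity change at or below -50% at 5 µM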
# CF NFkB block = blocks PAF-induced NF-kB reporter in cystic fibrosis cells. AID 588850. KKLEB NF-kB-GFP reporter, GFP fluorescence overnight. inhibition, % at 5 µM. 360,000 tested, 0.86% active;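 active = at least 50% inhibition at 5 µM, scaled per plate between neutral and stimulator controls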;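 also: PAF is a Pseudomonas aeruginosa culture filtrate used as stimulus; plate controls were PAF-stimulated DMSO wells for no effect and unstimulated DMSO wells for full effect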
# TRPM1 prom inh = MITF TRPM1 promoter inhibition in SK-MEL-5 cells; 330,000 tested, 0.83% active; AID 488899; inhibition, % at 12.5 µM; SK-MEL-5 TRPM1 promoter luciferase, 24 h;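 active = mean inhibition across replicates of 60% or more, whatever share of single replicates reaches that level; inconclusive = some that reach 60%, reason not given; inactive = mean inhibition across replicates below 60%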
# Shn3 inh set2 = Schnurri-3 reporter inhibition in Clone20 osteoblasts; Clone20 osteoblast Shn3 3'UTR firefly luciferase, 24 h; inhibition, % at 12.5 µM; AID 588674; 360,000 tested, 0.52% active;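 active = mean inhibition of at least 75% with every replicate also reaching 75%; inconclusive = mean inhibition at least 75% but some replicate below; inactive = mean inhibition below 75%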;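 also: 0% = median of neutral control wells and 100% = pilot-screen positive control compound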
# HIF-2a inh = inhibitors of HIF-2a; AID 624352; inhibition, % at 18.8 µM; 786-0 RCC cells HIF-2a reporter, luciferase luminescence, overnight; 360,000 tested, 0.72% active;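 active = inhibition of the luminescence signal of 40% or more relative to plate controls, in a single-dose primary screen at 18.75 µM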
# Peg3 prom inh-1 = inhibitors of Peg3 promoter | HeLa PEG-Prom luciferase reporter, luminescence, overnight | inhibition, % at 20 µM | 360,000 tested, 1.7% active;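 active = inhibition of at least 50% at 20 µM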
# Peg3 prom inh-2 = Peg3 promoter inhibition confirmation. shares compounds with Peg3 prom inh-1. AID 602417. inhibition, % at 20 µM. HeLa PEG-Prom luciferase reporter, luminescence, overnight. 1,300 tested, 84% active;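 active = at 20 µM dose, 40% or more inhibition averaged across four replicates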
# CF NFkB inh conf = CF NF-kB inhibition confirmation, single concentration; shares compounds with CF NFkB block; KKLEB CF airway cells, PAF-induced NF-kB-GFP fluorescence, overnight; inhibition, % at 5 µM; 1,300 tested, 64% active; AID 602472; in the data active = inhibition above about 40%;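 also: stimulus PAF is a Pseudomonas aeruginosa filtrate and not platelet activating factor; plate controls were DMSO wells with stimulus for no effect and unstimulated DMSO wells for full effect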
# Mdm2-MdmX confirm = Mdm2/MdmX (human) interaction inhibition, confirmed; shares compounds with HIF-2a inh; SaOS-2 split-luciferase Mdm2/MdmX complementation, luminescence; inhibition, % at 8 µM; 740 tested, 99% active; AID 504601;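 active = mean inhibition of the luminescence signal across two replicates at or above 26 percent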
# Target sequence (O15151 whole entry, looked up): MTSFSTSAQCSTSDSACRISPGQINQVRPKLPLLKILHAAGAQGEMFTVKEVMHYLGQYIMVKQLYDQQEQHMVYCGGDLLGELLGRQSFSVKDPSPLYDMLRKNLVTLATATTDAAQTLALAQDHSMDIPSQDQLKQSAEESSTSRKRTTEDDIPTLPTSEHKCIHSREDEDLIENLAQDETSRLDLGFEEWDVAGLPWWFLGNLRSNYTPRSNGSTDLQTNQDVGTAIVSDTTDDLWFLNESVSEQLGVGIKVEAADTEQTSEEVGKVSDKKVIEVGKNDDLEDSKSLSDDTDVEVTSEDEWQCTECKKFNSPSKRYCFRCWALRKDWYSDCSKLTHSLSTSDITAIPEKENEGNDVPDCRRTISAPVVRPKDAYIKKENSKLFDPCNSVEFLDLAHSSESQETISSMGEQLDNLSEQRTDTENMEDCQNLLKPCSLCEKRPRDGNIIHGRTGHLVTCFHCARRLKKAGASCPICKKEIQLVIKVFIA
# Target sequence (Q00987 whole entry, looked up): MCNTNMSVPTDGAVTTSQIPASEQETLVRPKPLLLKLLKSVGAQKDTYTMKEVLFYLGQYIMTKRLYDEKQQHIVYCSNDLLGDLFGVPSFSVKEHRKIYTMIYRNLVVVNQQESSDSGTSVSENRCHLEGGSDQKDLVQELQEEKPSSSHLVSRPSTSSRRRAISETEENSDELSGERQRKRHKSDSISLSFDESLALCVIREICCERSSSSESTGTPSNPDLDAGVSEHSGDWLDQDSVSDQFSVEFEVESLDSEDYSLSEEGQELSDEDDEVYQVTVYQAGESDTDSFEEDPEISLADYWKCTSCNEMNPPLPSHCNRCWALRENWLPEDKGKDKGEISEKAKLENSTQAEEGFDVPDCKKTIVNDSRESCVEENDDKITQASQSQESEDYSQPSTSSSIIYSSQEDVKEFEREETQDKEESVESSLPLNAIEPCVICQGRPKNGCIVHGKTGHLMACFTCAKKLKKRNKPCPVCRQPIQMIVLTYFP
# HIF-2a inh conf = HIF-2a inhibition, single concentration confirmation | inhibition, % at 18.8 µM | 786-0 RCC cells, HIF-2a luciferase reporter luminescence, overnight | AID 651580 | 1,800 tested, 56% active | shares compounds with HIF-2a inh;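 active = mean inhibition across four replicates of at least 40 percent at the single tested concentration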
# HIF-1a counter = counter-screen for HIF-2a inhibitors: HIF-1a inhibition in MiaPaCa-2 cells; inhibition, % at 18.8 µM; 1,800 tested, 72% active; AID 651589; MiaPaCa-2 HIF-1a luciferase reporter, desferoxamine, overnight; shares compounds with HIF-2a inh;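 active = mean inhibition of the reporter signal across four replicates at the single tested dose of 50% or more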
# * = called active by the depositor; ? = inconclusive; / = no result given. Hits are enriched below; roughly 2.7% of the tested compounds scored in any of these assays.
SMILES,KKLEB tox,CF NFkB block,TRPM1 prom inh,Shn3 inh set2,HIF-2a inh,Peg3 prom inh-1,Peg3 prom inh-2,HIF-2a inh conf,HIF-1a counter,others
COc1ccc(NC(=O)C(CC(=O)O)Cc2ccc(Cl)cc2)cc1 (centres undefined),-10.4,1.4,6.3,2.5,23.3,-3.5,/,/,/,
N#Cc1ccc[n+](CC(=O)c2ccc(NC(=O)c3ccccc3)cc2)c1,-2.2,-0.2,-3.8,-3.0,-4.5,-10.1,/,/,/,
Cc1cc(C)cc(NC(=O)CCc2c(C)nn(-c3ccc(N4CCCCC4)nn3)c2C)c1,-3.6,11.1,-76.4,-93.4,-237.5,-179.9,/,/,/,
O=C1c2ccccc2S(=O)(=O)N1Cc1nc2ccccc2s1,-0.6,1.2,70.4*,38.8,67.5*,93.4*,57.8*,76.3*,74.8*,
O=C(Nc1cccc(-c2ccc(N3CCCCC3)nn2)c1)C(F)(F)F,-42.7,-2.3,62.3*,81.9,73.5*,76.8*,75.1*,88.3*,73.1*,
CC(=O)C1CCC2C3CCC4=CC(=O)CCC4(C)C3C(O)CC12C (centres undefined),-2.2,3.9,/,10.5,7.0,1.8,/,/,/,
CCOC(=O)CCNC(=O)N1CCCC(C(=O)c2cc(C)c(OC)c(C)c2)C1 (centres undefined),-4.6,6.9,14.9,14.6,20.6,15.0,/,/,/,
COc1ccc(NC(=O)c2noc3c2CCC3)cc1,1.7,4.0,-40.9,-31.6,-61.4,-122.4,/,/,/,
O=C1CCCCC1Sc1nnc(-c2ccc3c(c2)OCO3)o1 (centres undefined),-5.4,-3.5,44.5,24.8,69.3*,85.1*,74.3*,85.6*,91.8*,
O=C(CNC1CC1)Nc1cc(C(F)(F)F)ccc1Cl,-2.3,6.6,-5.9,8.0,10.5,0.6,/,/,/,
Cc1ccc2nc(-c3ccccc3)cn2c1,5.3,-14.0,87.7*,84.1,72.6*,89.1*,77.5*,88.5*,83.8*,
CCCCCC[n+]1ccccc1/C=C/c1ccc(N(C)C)cc1,-22.6,-228.0,/,75.6,-80.0,31.4,/,/,/,
COC(=O)c1ccc(N=c2sc(C(=O)OC)cc(=O)n2C)cc1,-6.5,9.2,11.1,-17.6,25.2,33.2,/,/,/,
COc1cccc(NC(=O)c2nc(S(C)(=O)=O)ncc2Cl)c1,-37.3,87.6*,57.0,96.6*,68.1*,107.8*,97.7*,64.6*,10.9,CF NFkB inh conf=61.0*;Mdm2-MdmX confirm=100.7*
CC1=C(C(=O)OCc2ccc3c(c2)OCO3)C(c2ccccc2)NC(=O)N1 (centres undefined),-29.9,84.1*,28.2,24.0,37.3,51.2*,61.8*,/,/,Mdm2-MdmX confirm=95.7*
Cc1ccc(C23CC4CC(CC(C(N)=O)(C4)C2)C3)cc1,5.6,-7.1,-2.4,-9.9,-12.0,-15.5,/,/,/,
CNc1ccc(C(=O)c2ccccc2C(=O)O)cc1[N+](=O)[O-],-4.6,11.8,0.3,17.7,6.7,-5.1,/,/,/,
Cc1ccc2nc(C)cc(Nc3ccc([N+](=O)[O-])cc3)c2c1,-24.5,-72.4,84.4*,48.3,52.5*,104.2*,98.4*,12.1,95.3*,
CCC1(O)C(=O)OCc2c1cc1n(c2=O)Cc2cc3cc(O)ccc3nc2-1 (centres undefined),-27.3,83.9*,69.6*,28.6,52.2*,62.7*,52.0*,17.4,101.6*,CF NFkB inh conf=109.8*
CCc1nccn1C(=O)c1cnn2c(C(F)F)cc(-c3ccc(C)cc3)nc12,-44.1,68.1*,46.8,46.3,30.1,61.3*,92.6*,/,/,CF NFkB inh conf=91.1*
COc1ccc(NC(=O)N(C)C[C@H]2Oc3cc(Br)ccc3S(=O)(=O)N([C@H](C)CO)C[C@@H]2C)cc1,7.5,20.1,/,-25.9,5.5,4.1,/,/,/,
NC(=S)NC1CCS(=O)(=O)C1 (centres undefined),-10.5,-14.9,-3.3,4.2,9.9,-1.4,/,/,/,
COc1ccc(Nc2nc(-c3ccccc3)nc3ccccc23)cc1S(=O)(=O)N1CCOCC1,-24.5,89.4*,5.8,/,-57.2,62.4*,58.9*,/,/,CF NFkB inh conf=74.6*
COC(=O)C1=C(CCc2ccccc2)NC(=O)NC1c1ccc([N+](=O)[O-])cc1 (centres undefined),16.3,5.5,-2.8,16.7,-5.4,1.4,/,/,/,
CN(C)c1ccc(C(C(=O)NCc2ccccc2)N(Cc2ccco2)C(=O)c2snc(C(N)=O)c2N)cc1 (centres undefined),-42.3,98.8*,14.8,14.5,-0.8,60.6*,45.1*,/,/,CF NFkB inh conf=88.9*
SMILES,KKLEB tox,CF NFkB block,TRPM1 prom inh,Shn3 inh set2,HIF-2a inh,Peg3 prom inh-1,Peg3 prom inh-2,HIF-2a inh conf,HIF-1a counter,others
CC(=O)Nc1ccc(NC(=O)c2nc(S(=O)(=O)Cc3cccc(C)c3)ncc2Cl)cc1,-30.7,102.1*,49.4,97.5*,-23.3,102.3*,96.4*,/,/,CF NFkB inh conf=82.4*;Mdm2-MdmX confirm=103.0*
C[C@H]1CN([C@@H](C)CO)S(=O)(=O)c2ccc(Br)cc2O[C@@H]1CN(C)C(=O)Cc1cccnc1,10.6,-5.4,/,9.5,6.7,22.2,/,/,/,
CC(Sc1n[nH]c(-c2ccccc2F)n1)C(=O)Nc1ccc(S(N)(=O)=O)cc1 (centres undefined),6.8,4.0,/,-13.6,12.5,2.8,/,/,/,
Cc1ccc(/C=C2/NC(=O)N(c3ccccc3)C2=O)o1,9.8,3.1,-30.3,34.0,-106.6,-132.3,/,/,/,
CCOC(=O)N1C2C=CC(C2)N1C(=O)OCC,-3.6,18.8,3.0,9.1,2.3,-1.0,/,/,/,
COC(=O)C1=C(C(=O)OC)[C@@H]2N(Cc3ccccc3)c3ccccc3[C@@]23C[C@@H](C(=O)OC)N(C(=O)CC(C)C)C3=N1,-3.7,0.8,-0.4,-7.3,19.7,9.9,/,/,/,
O=C1/C(=C/c2ccccc2)CCCc2ccccc21,-1.2,-7.0,-36.5,-129.6,-64.4,-55.8,/,/,/,
O=c1cnnc(N/N=C/c2ccccn2)[nH]1,-1.6,11.2,80.0*,95.7*,13.9,61.6*,73.3*,/,/,Mdm2-MdmX confirm=87.0*
c1ccc(-c2noc(-c3ccc4c(c3)OCO4)n2)nc1,-44.9,-5.6,92.3*,75.4,80.4*,86.6*,81.4*,84.9*,86.5*,
Cc1ccc2nc(NC(=O)CSCC(=O)OCC(=O)c3ccc(Br)cc3)sc2c1,-0.2,12.6,49.0,64.5,57.0*,51.6*,65.1*,51.2*,86.3*,
O=C(Nc1cccc(S(=O)(=O)N2CCCCC2)c1)c1ccccc1NS(=O)(=O)c1ccc(F)cc1,-18.6,43.5,17.8,21.3,4.4,36.5,/,/,/,
